# High-throughput results as filed in PubChem BioAssay.
# ADAM17 inh: inhibits human ADAM17. P78536. recombinant ADAM17, EDANS/DABCYL FRET peptide cleavage. inhibition, % at 6.95 µM. 370,000 tested, 0.83% active;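 active = inhibition above the mean of compounds lying between control limits plus 3 SD, set per campaign, cut at about 8.5% in these data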;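 note: 0% = DMSO-only wells as the low control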
# Target sequence (P78536 215-824 limits assumed): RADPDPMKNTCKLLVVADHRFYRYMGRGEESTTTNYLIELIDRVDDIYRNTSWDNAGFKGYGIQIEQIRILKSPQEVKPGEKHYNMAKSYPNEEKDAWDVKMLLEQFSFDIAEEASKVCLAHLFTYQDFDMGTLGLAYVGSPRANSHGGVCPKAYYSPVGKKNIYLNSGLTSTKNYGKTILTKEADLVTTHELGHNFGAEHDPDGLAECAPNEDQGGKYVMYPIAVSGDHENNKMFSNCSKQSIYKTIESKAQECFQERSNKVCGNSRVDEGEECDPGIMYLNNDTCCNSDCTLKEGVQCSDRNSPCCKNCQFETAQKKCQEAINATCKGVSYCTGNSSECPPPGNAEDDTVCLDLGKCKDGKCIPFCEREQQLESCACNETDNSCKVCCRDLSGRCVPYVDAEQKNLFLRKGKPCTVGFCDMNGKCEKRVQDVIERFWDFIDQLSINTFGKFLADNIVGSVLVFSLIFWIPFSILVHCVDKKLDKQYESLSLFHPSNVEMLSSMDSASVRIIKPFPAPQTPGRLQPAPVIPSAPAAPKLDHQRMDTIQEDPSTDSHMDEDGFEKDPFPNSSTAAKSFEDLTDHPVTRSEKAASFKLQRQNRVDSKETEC
# ADAM10 inh: ADAM10 inhibition, QFRET primary screen; O14672; recombinant ADAM10, EDANS/DABCYL FRET peptide cleavage, 3 h; inhibition, % at 7 µM; 370,000 tested, 0.62% active; AID 720582;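 active = inhibition above a per-campaign cutoff equal to the mean of compounds falling between control-based bounds plus 3 SD, cut at about 20% in these data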;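 note: 0% = DMSO wells while the 100% control is not disclosed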
# NPR1 activator: GC-A (human) enzyme activation | 370,000 tested, 0.14% active | activation, % at 10 µM | HEK293 GC-A cells, cGMP TR-FRET, EC30 ANP; 0% at EC30 ANP, 100% saturating ANP; in the data active = activation above about 40%
# GC-B act: GC-B (human) receptor activation; P20594; HEK293-GC-B cells, CNP EC30, cGMP TR-FRET; 0% at EC30 CNP, 100% saturating CNP; activation, % at 10 µM; 370,000 tested, 0.11% active; AID 1920062;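 active = activation at 10 µM reaching about 35% in either raw or pattern-adjusted values, limit read from the data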
# FAS-TE inh: blocks the thioesterase domain of human fatty acid synthase. inhibition, % at 15 µM. AID 602261. recombinant FAS-TE, OMFH fluorogenic substrate, fluorescence endpoint. P49327. 360,000 tested, 0.67% active;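 active = compounds whose normalised, plate-corrected inhibition of enzyme fluorescence in the single-dose primary screen is 50% or more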;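 note: 0% = DMSO with enzyme and 100% = substrate without enzyme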
# FAS-TE inh conf: FAS thioesterase (human) inhibition, confirmation. shares compounds with FAS-TE inh. recombinant FAS-TE, OMFH fluorogenic substrate, fluorescence. inhibition, % at 15 µM. 2,300 tested, 45% active. AID 624325;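 active = compounds inhibiting the enzyme by at least 50% at 15 µM in any one of the replicates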;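 note: 0% = enzyme with DMSO only and 100% = wells lacking enzyme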
# An asterisk follows results filed as active; i = inactive; · = no result given. Hits are enriched below; roughly 2% of the tested compounds scored in any of these assays.
SMILES,ADAM17 inh,ADAM10 inh,NPR1 activator,GC-B act,FAS-TE inh,others
C=CCN1C(=O)[C@@H](CC(=O)N2CCCC2)[C@]2(C(=O)OC)CCCCC=C12,0,-1,2,-2,·,
CC(C(=O)N1CCN(Cc2ccccc2)CC1)c1ccc([N+](=O)[O-])cc1 (centres undefined),-4,-5,1,-2,28,
Cc1ccc(SCc2ccc(C(=O)Nc3cccc([N+](=O)[O-])c3C)cc2)cc1,-3,-1,-3,-2,51*,FAS-TE inh conf=31
O=C(Nn1c(-c2ccc(Br)cc2)nc2ccccc2c1=O)c1ccc([N+](=O)[O-])cc1,4,10,2,6,65*,FAS-TE inh conf=45*
COc1cccc(-c2nnc(SCc3cc(C)ccc3C)n2Cc2ccco2)c1,7,11,-5,-2,·,
O=C1CCCC[C@@H](O)[C@H](O)C[C@H](c2ccccc2)O1,-3,-11,1,1,-11,
OC(c1ccccc1)(c1ccccc1)C1CCN(CCCOc2ccc(-c3ccncc3)cc2)CC1,-5,-14,-12,-13,·,
N#CC1(NC(=O)COC(=O)c2cc([N+](=O)[O-])ccc2N2CCCC2)CCCCC1,0,-9,-1,-2,66*,FAS-TE inh conf=75*
CCOc1ccccc1NC(=O)c1nc(S(=O)(=O)Cc2ccccc2)ncc1Cl,-2,-2,-36,-14,60*,FAS-TE inh conf=59*
COC(=O)c1ccc2nc(-c3ccc(C)cc3)c(Cc3ccc(C)cc3)n2c1,-9,-27,34,50*,16,
CC1CCCN(c2ccc(C(=O)Nc3ccc4c(c3)OCO4)cc2[N+](=O)[O-])C1 (centres undefined),6,19,3,3,16,
O=C(COC(=O)C1CCCCC1)Nc1cc([N+](=O)[O-])ccc1F,4,6,2,-1,63*,FAS-TE inh conf=69*
O=C(Nc1ccc(OC(F)(F)F)cc1)c1cccc(-n2cnnn2)c1,-2,4,-2,5,56*,FAS-TE inh conf=44
O=C1C(Cl)=C(Nc2ccccc2O)C(=O)N1c1ccccc1,-6,3,0,0,-8,
Brc1ccc(N=NNc2ccccc2)cc1,0,5,45*,-9,20,
CCS(=O)(=O)c1ccc(-c2csc(-c3ccccc3Cl)n2)c(Cl)c1Cl,1,6,-2,-1,72*,FAS-TE inh conf=11
CCOC(=O)Cc1csc(NC(=S)NC(=O)CC(C)C)n1,3,-1,1,-4,-3,
C=C(C)C(=O)N1CC2(CC(c3cccc(NC(=O)COc4ccc(Cl)cc4)c3)=NO2)C[C@@H]1C(N)=O (some centres undefined),5,-13,1,2,0,
O=S(=O)(c1ccccc1C(F)(F)F)N1CCC(n2cnc3ccccc32)CC1,-2,4,0,-4,15,
CCOC(=O)CCC(=O)c1c(C)oc2ccc(OC)cc12,9.9*,0,0,0,0,
CCCCOCCCNC(=O)C[C@H]1C[C@@]2(C(=O)OC)C(=C[C@H](COCc3ccccc3)O[C@@H]2C)N(Cc2ccco2)C1=O,-1,-1,6,-1,·,
CCN(CC)S(=O)(=O)c1cccc(C(=O)N[C@H](C(=O)OCC(N)=O)C(C)C)c1,-2,-4,4,6,-6,
COc1ccc([C@@H]2C[C@H]3[C@@H](CN2S(=O)(=O)c2ccccc2)C(=O)C[C@@H](c2ccc(OC)cc2)N3S(=O)(=O)c2ccccc2)cc1,3,9,4,0,76*,FAS-TE inh conf=30
Cc1cc(C)c(-c2csc(NC(=O)c3cc([N+](=O)[O-])ccc3N3CCOCC3)n2)c(C)c1,1,2,7,2,65*,FAS-TE inh conf=33
CC(C)(C)OC(=O)N[C@@H](CCCCNC(=O)OCc1ccccc1)c1nnc([C@H](CCCCNC(=O)OCc2ccccc2)NC(=O)OC(C)(C)C)o1,·,·,·,·,66*,FAS-TE inh conf=27
COc1ccc(-n2c(SCc3cccc4ccccc34)nnc2-c2ccccc2)cc1,3,6,-27,-19,·,
Cc1ccc2c(c1)[C@H]1[C@H](CO2)[C@H](c2ccccc2)[C@]2(C)C(=O)Nc3ccc(F)cc3C(=O)N12,4,-1,-9,-1,83*,FAS-TE inh conf=44
COc1cc(/C=N/NC(=O)c2cncc(Br)c2)cc([N+](=O)[O-])c1O,-3,-8,-1,0,58*,FAS-TE inh conf=70*
CCN(CC)C(=O)CC[C@H]1CC[C@]2(CCCN(Cc3cccc4ccccc34)C2)O1,0,4,-1,2,·,
